Screening data (PubChem BioAssay)
This excerpt belongs to a sample that is enriched for hits.
RBX1-CUL1 inh: inhibitors of human ROC1-CUL1 ubiquitin ligase activity; P62877+Q13616; in vitro K48 di-Ub FRET, acceptor:donor ratio, 45 min; inhibition, % at 10 µM; 140,000 compounds, 0.6% hits; AID 1347404; in the data active means inhibition above about 25%
Of the large screens only hits and unclear results are named; the others gave an inactive call.

CC1=NN(c2ccc(C)c(C)c2)C(=O)/C1=C\c1ccc(-c2ccc(S(=O)(=O)c3nccs3)cc2)o1	none
Cc1nc(NCCc2cn3nc(C)sc3n2)cc(C2CCNCC2)n1	none
CCOc1ccc(NC(=S)Nc2ccc3nsnc3c2)cc1	RBX1-CUL1 inh 51
CCN1CCN(CC(O)COc2ccc(CN3CCCCCC3)cc2OC)CC1 (stereo unspecified)	none
CCO/N=C(\C)C1C(=O)c2ccccc2N(C)C1=O (stereo unspecified)	none
O=C(O)CN1C(=O)/C(=C2\SC(=S)N(C(Cc3ccccc3)C(=O)O)C2=O)c2ccccc21 (stereo unspecified)	none
CCOC(=O)c1ccc(N=C2S/C(=C\c3ccccc3O)C(=O)N2C)cc1	none
CCCC(=O)Nc1ccc(S(=O)(=O)N(C)Cc2ccccc2)cc1	none
CCSc1nnc(NC(=O)C(C(F)(F)F)C(F)(F)F)s1	RBX1-CUL1 inh 32
Clc1ccc(N2CCSC2=Nc2ccccc2)cc1	none
CCOC(=O)C1=C(C)N=c2s/c(=C/c3c[nH]c4ccccc34)c(=O)n2C1c1cc(Br)c(OC)cc1OC (stereo unspecified)	none
Cc1ccc([C@@H]2C[C@H]3CN(Cc4ccccc4C)C(=O)[C@]34CCCN24)o1	none
O=C(O)c1cccc(N2C(=O)/C(=C/c3ccc(Cl)cc3)SC2=S)c1	RBX1-CUL1 inh 31.4
CCc1ccccc1N=C1S/C(=C\c2cc(Br)ccc2OCC(=O)O)C(=O)N1c1ccccc1CC	none
CN(C)C(C#N)c1ccccc1Cl (stereo unspecified)	none
COc1cc(C(=O)NCc2ccccc2Cl)cc(OC)c1OC	none
C1=C(c2ccccc2)N2C(=NN=C(c3ccccc3)C2c2ccccc2)S1 (stereo unspecified)	RBX1-CUL1 inh 40.9
CCCN(CCC)c1ccc(/C=N/NC(=O)c2cccs2)cc1	none
O=C(C1CC1)N1CCCC(CCc2ccccc2F)C1 (stereo unspecified)	none
CC(=O)N(C)C(c1ccccc1Cl)c1nnnn1-c1ccccc1C (stereo unspecified)	none
Cc1cc(C)c2[nH]c3nc(=S)[nH]nc3c2c1	none
COc1ccc(C(=O)C2C(=O)C(=O)N(CCCN(C)C)C2c2ccc(C)cc2)cc1OC (stereo unspecified)	none
Oc1cc(-n2cccn2)c(O)c2ccccc12	RBX1-CUL1 inh 42
COc1cc(/C=C2/C(=O)NN(c3ccc(C)c(C)c3)C2=O)cc(Br)c1OC(C)=O	RBX1-CUL1 inh 30.6
COc1cc(Br)cc(C(c2c(C)n(C)n(-c3ccccc3)c2=O)c2c(C)n(C)n(-c3ccccc3)c2=O)c1OC	none
CC1CCN(Cn2nc(-c3ccccc3Cl)oc2=S)CC1	none
CCOC(=O)c1ccc(N=C2NC(=O)/C(=C\c3cc(Br)ccc3OCC(=O)Nc3ccccc3OC)S2)cc1	none
Cc1onc(COc2ccccc2O)c1Cl	none
COC1(O)C(=O)c2ccccc2C(=O)C1(O)OC (stereo unspecified)	RBX1-CUL1 inh 83
COc1ccccc1-c1nnc2sc(/C=C/c3ccco3)nn12	none
COC(=O)C1C(=N)OC2=C(C(=O)CC(C)(C)C2)C1c1ccccc1 (stereo unspecified)	none
CCOc1cc(/C=C2\C(=O)NN(c3ccccc3)C2=O)cc(Br)c1OCCCOc1ccc(Cl)cc1	none
O=C(OCCOc1ccccc1)c1ccc(-c2ccccc2)cc1	none
CCOC(=O)c1ccc(NCc2cc(Br)c(OCc3ccc(Cl)cc3Cl)c(OCC)c2)cc1	none
Cc1ccc(C2=CSC3=NN=C(c4ccccc4)C(c4ccccc4)N23)cc1 (stereo unspecified)	none
CCCOc1ccccc1/C=C1/C(=O)NN(c2ccc(I)cc2)C1=O	none
O=C1c2ccccc2-c2ncccc21	none
Cc1ccc(C2C(C(=O)c3ccc(OCc4ccccc4)c(C)c3)C(=O)C(=O)N2CCN(C)C)cc1 (stereo unspecified)	RBX1-CUL1 inh 72
N#Cc1nc(N2CCOCC2)nc(N2CCOCC2)n1	none
O=C1NC(=S)N(c2ccc(Br)cc2)C(=O)/C1=C/c1cccn1-c1ccccc1	none
Cc1c(NS(=O)(=O)c2ccccc2)cccc1C(N)=O	none
Nc1c(C=C2C=Nc3ccccc32)c(=O)nc2sc(C(F)(F)F)nn12	none
NC(=O)c1ccc(-c2ccc(/C=C3/C(=O)NN(c4ccc(F)cc4)C3=O)o2)cc1	none
